Laboratory results as given in PubChem BioAssay.
A number with no mark means an inactive call. For some of these results: Measured potencies and affinities stand elsewhere. Calls of active or inactive are those of the source. Unless noted, the rule behind the calls is not given here.

Assays:
[1] = antimalarial activity against Dd2 strain (AID 2302;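 active = growth inhibition above 50% at the single 2 µM test dose, taken to imply half-maximal potency below 2 µM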;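 note: 0% = DMSO untreated growth and 100% = chloroquine plus artemisinin killed control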); conditions: P. falciparum Dd2 in RBCs, LDH growth readout, 72 h; at 2 µM; active compounds read high
[2] = human hepatoma cell viability loss – ATP luminescence, cytotoxicity control for P. falciparum antimalarial project, primary screen (AID 2303;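 active = inhibition above 50%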;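 note: 0% = DMSO wells and 100% = digitonin-killed cells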); conditions: HepG2 viability, 24-48 h, at 10 µM, active compounds read high
[3] = target: L-lactate dehydrogenase (Plasmodium falciparum (isolate CDC / Honduras)) (UniProt Q27743); test: PfLDH activity inhibition – cell lysate, 3D7 strain, counter-screen for P. falciparum growth inhibition project (AID 2304);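 note: 0% = vehicle and 100% = reference inhibitor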; conditions: P. falciparum 3D7 crude extract, LDH APAD/NBT absorbance; at 2 µM; active compounds read high
[4] = inhibition of 3D7 malaria parasite growth – strain 3D7 (AID 2306);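 note: 0% = DMSO wells and 100% = chloroquine plus artemisinin control wells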; conditions: P. falciparum 3D7 erythrocytic growth, LDH absorbance, 72 h; at 2 µM; active compounds read high
[5] = target: Calcium-dependent protein kinase 1 (Plasmodium falciparum (isolate 3D7)) (UniProt P62344); test: PfCDPK1 kinase inhibitors, biochemical, TCAMS library (AID 1159585; cut-off not given, nearly all actives have IC50 up to about 0.98 µM;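 note: inhibitors leave more ATP so luminescence rises with inhibition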); conditions: recombinant PfCDPK1, Kinase-Glo ATP depletion luminescence
[6] = target: Plasmodium falciparum protein kinase 6 (PK6, PF3D7_1337100) (UniProt Q8IDW1); test: PfPK6 kinase inhibitors, biochemical, TCAMS library (AID 1159586); conditions: recombinant PfPK6, Kinase-Glo ATP depletion luminescence
[7] = target: Protein kinase 7 (PK7), Plasmodium falciparum 3D7 (PF3D7_0213400) (UniProt Q7YTF7); test: inhibition of Plasmodium PK7 catalytic activity – biochemical, TCAMS antimalarial set, Kinase-Glo luminescence (AID 1159587); conditions: recombinant PfPK7, Kinase-Glo ATP depletion luminescence
[8] = target: Calcium-dependent protein kinase 4 (Plasmodium falciparum (isolate 3D7)) (UniProt Q8IBS5); test: PfCDPK4 kinase inhibitors, biochemical, TCAMS library (AID 1159588; cut-off not given, nearly all actives have IC50 up to about 0.91 µM); conditions: recombinant PfCDPK4, Kinase-Glo ATP depletion luminescence
Chain of Calcium-dependent protein kinase 4 (Plasmodium falciparum (isolate 3D7)) (Q8IBS5 whole entry, looked up): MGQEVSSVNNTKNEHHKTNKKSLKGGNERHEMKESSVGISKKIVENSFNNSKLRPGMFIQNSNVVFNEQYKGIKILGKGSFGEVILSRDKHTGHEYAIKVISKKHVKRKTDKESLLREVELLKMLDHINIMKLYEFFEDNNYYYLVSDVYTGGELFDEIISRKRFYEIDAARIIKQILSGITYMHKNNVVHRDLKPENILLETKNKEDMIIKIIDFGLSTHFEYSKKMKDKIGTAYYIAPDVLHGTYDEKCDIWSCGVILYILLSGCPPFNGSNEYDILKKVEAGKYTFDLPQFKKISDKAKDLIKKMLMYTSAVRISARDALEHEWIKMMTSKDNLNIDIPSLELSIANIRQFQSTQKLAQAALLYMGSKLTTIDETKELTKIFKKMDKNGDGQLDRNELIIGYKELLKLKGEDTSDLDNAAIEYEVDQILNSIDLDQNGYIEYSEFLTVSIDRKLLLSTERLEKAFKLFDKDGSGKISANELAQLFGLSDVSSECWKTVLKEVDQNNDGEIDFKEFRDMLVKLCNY

Chain of L-lactate dehydrogenase (Plasmodium falciparum (isolate CDC / Honduras)) (Q27743 whole entry, looked up): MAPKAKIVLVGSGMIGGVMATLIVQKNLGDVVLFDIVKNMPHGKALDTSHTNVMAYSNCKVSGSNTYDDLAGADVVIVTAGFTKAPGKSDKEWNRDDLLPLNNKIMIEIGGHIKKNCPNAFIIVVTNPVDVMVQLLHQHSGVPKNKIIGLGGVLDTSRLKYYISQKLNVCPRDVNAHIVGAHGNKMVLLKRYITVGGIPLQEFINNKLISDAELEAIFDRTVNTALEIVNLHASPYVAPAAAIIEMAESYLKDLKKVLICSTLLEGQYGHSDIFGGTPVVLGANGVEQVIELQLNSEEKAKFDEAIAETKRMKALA
Chain of Calcium-dependent protein kinase 1 (Plasmodium falciparum (isolate 3D7)) (P62344 whole entry, looked up): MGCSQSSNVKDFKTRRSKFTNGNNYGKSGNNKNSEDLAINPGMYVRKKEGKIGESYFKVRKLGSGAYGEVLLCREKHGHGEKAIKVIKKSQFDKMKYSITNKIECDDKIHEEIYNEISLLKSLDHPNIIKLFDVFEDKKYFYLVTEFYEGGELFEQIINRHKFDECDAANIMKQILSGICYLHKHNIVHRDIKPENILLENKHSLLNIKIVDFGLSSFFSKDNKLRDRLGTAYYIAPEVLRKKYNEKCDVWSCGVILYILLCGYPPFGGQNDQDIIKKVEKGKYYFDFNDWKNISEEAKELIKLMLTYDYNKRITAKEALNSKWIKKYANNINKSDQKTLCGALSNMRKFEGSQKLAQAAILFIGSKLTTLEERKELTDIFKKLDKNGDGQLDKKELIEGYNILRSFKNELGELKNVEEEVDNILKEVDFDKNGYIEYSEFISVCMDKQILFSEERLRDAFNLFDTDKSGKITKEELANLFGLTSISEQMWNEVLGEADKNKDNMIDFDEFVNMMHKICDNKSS
Chain of Plasmodium falciparum protein kinase 6 (PK6, PF3D7_1337100) (Q8IDW1 1-305): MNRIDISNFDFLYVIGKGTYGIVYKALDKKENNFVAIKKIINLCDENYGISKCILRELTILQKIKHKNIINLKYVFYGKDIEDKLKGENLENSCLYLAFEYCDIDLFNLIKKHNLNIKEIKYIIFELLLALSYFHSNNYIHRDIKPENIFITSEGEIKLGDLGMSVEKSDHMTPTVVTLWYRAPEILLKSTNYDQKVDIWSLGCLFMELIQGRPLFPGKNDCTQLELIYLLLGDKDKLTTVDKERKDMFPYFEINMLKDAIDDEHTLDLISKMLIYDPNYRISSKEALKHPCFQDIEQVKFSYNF
Chain of Protein kinase 7 (PK7), Plasmodium falciparum 3D7 (PF3D7_0213400) (Q7YTF7 1-343): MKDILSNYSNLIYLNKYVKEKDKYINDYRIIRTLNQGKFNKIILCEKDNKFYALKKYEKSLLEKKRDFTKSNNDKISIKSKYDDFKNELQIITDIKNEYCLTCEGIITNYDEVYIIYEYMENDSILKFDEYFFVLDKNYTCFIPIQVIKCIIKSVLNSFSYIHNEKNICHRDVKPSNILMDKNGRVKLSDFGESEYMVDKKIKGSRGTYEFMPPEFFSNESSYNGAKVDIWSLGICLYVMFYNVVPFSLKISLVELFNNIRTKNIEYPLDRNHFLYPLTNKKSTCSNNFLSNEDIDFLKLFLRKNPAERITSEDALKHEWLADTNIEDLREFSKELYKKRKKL

| SMILES | growth inhibition [1] | inhibition [2] | inhibition [3] | growth inhibition [4] | outcome [5] | outcome [6] | outcome [7] | outcome [8] |
| --- | --- | --- | --- | --- | --- | --- | --- | --- |
| CCNc1cc(C(=O)N[C@@H](Cc2ccccc2)[C@H](O)CN[C@H]2CCc3ccccc32)cc(N2CCCC2=O)c1 | 99% (active) | 8% | 3% | 98% (active) | inactive | inactive | inactive | inactive |
| O=C(O[C@H]1CN[C@H](C#Cc2cc3c(Nc4ccc(OCc5cccc(F)c5)c(Cl)c4)ncnc3s2)C1)N1CCCC1 | 67% (active) | 11% | -7% | 99% (active) | inactive | inactive | inactive | inactive |
| CCC(=O)N1CCc2cc(Br)cc(S(=O)(=O)N3CC(C)CC(C)C3)c21 (stereo not drawn) | 84% (active) | 5% | -3% | 85% (active) | inactive | inactive | inactive | inactive |
| O=S(=O)(Nc1cccc(CCN2CCC(N3CCCCC3)CC2)c1)c1ccc(Oc2ccccc2)cc1 | 25% | 28% | 0% | 100% (active) | inactive | inactive | inactive | inactive |
| COc1cc2c(OC)cccc2cc1CNCCCCCCNCc1cc2cccc(OC)c2cc1OC | 7% | 59% (active) | 1% | 95% (active) | inactive | inactive | inactive | inactive |
| O=C(Nc1cccc(-c2csc(NC(=O)c3ccc4ccccc4c3)n2)c1)c1ccc2ccccc2c1 | 35% | 3% | -2% | 89% (active) | inactive | inactive | inactive | inactive |
| C/C(=C\C(=O)NC1CC1)c1ccccc1OCc1ccccc1 | 1% | 3% | -1% | 90% (active) | inactive | inactive | inactive | inactive |
| O=C(NCC1CC1)C1CCN(C(c2ccc(Cl)cc2)c2ccc(Cl)cc2)CC1 | 95% (active) | 3% | 1% | 99% (active) | inactive | inactive | inactive | inactive |
| O=S(=O)(c1ccccc1Cl)N1CCCCC(c2ccc(C(F)(F)F)cc2)=N1 | 72% (active) | 22% | 4% | 86% (active) | inactive | inactive | inactive | inactive |
| CCN(CC)CC(O)Cc1c2ccc([N+](=O)[O-])cc2nc2cc(OC)c(OC)cc12 (stereo not drawn) | 37% | 41% | -6% | 100% (active) | inactive | inactive | inactive | inactive |
| COc1ccc(NC(=O)c2c(NC(=O)c3cccs3)sc3c2CCCC3)cc1 | 4% | 4% | 1% | 97% (active) | inactive | inactive | inactive | inactive |
| COc1cc(C(=O)Nc2cccc(-c3cn4ccc(C)cc4n3)c2)cc(OC)c1OC | 83% (active) | -1% | 1% | 97% (active) | inactive | inactive | inactive | inactive |
| Cc1ccc(CN2CCCCC(NC(=O)c3cc4ccccc4s3)C2)cc1 (stereo not drawn) | 8% | 9% | -1% | 94% (active) | inactive | inactive | inactive | inactive |
| CCOc1ccc(-c2nonc2NC(=O)CC(C)C)cc1OCC | 37% | -1% | 6% | 92% (active) | inactive | inactive | inactive | inactive |
| Cc1ccccc1CN1CCCN(Cc2ccc(C(=O)Nc3ccc(Cl)cc3)cc2)CC1 | 15% | 48% | 3% | 93% (active) | inactive | inactive | inactive | inactive |
| COc1ccc(NC(=O)[C@H](Cc2ccccc2)Nc2cc(C)nc(NCCN3CCCC3)n2)cc1 | 3% | 15% | -2% | 97% (active) | inactive | inactive | inactive | inactive |
| CN1CCC(NCc2ccc(-c3cccc(S(=O)(=O)NCC4CCCO4)c3)cc2)CC1 (stereo not drawn) | 0% | 8% | -1% | 90% (active) | inactive | inactive | inactive | inactive |
| CCCCCCCCCc1c(C)[nH]c2ccccc2c1=O | 96% (active) | -16% | 7% | 97% (active) | inactive | inactive | inactive | inactive |
| COc1ccc2c(CCNc3nc(SC)ncc3C(=O)NCCc3ccc(F)cc3)c[nH]c2c1 | 49% | 3% | -1% | 91% (active) | inactive | inactive | inactive | inactive |
| O=C(Nc1ccc(Cl)c(C(F)(F)F)c1)Nc1ccc(Cl)c(C(F)(F)F)c1 | 96% (active) | 1% | 6% | 94% (active) | inactive | inactive | inactive | inactive |
| COc1ccc(CN2CCCN(Cc3cccc(NC(=O)c4cc5ccccc5s4)c3)CC2)cc1 | 32% | 32% | 5% | 94% (active) | inactive | inactive | inactive | inactive |

| SMILES | growth inhibition [1] | inhibition [2] | inhibition [3] | growth inhibition [4] | outcome [5] | outcome [6] | outcome [7] | outcome [8] |
| --- | --- | --- | --- | --- | --- | --- | --- | --- |
| O=C(Nc1ccc(Oc2ccccc2)cc1)N(Cc1ccc(-c2cccc(CN3CCNCC3)c2)cc1)C1CCN(Cc2ccccc2)CC1 | 53% (active) | 10% | -1% | 93% (active) | inactive | inactive | inactive | inactive |
| O=C(CCOc1ccccc1)NCC1CCCO1 (stereo not drawn) | -11% | -10% | -3% | 92% (active) | inactive | inactive | inactive | inactive |
| CC(C)[C@@H]1c2ccc(O)cc2C[C@H]2C(=O)N(C3CCCCC3)C(=O)N21 | 88% (active) | 2% | 0% | 95% (active) | inactive | inactive | inactive | inactive |
| N#Cc1ccc(N2CCN(Cc3ccc(-c4ccc(-c5nc6ccc(C(F)(F)F)cc6[nH]5)s4)cc3)CC2)nc1 | 73% (active) | 13% | 4% | 100% (active) | inactive | inactive | inactive | inactive |
| CC(=O)Nc1cccc(C(=O)Nc2ccc(-c3ccc(-c4nc5c(C)cccc5[nH]4)s3)cc2)c1 | 20% | 94% (active) | 2% | 93% (active) | inactive | inactive | inactive | inactive |
| C[C@H](O)[C@@](C)(CO)NCc1ccc2c3c(cccc13)-c1ccccc1-2 | 85% (active) | 81% (active) | -2% | 95% (active) | inactive | inactive | inactive | inactive |
| CCC(C)(C)NC(=O)C(c1cccc(OC)c1)N(C(=O)CNC(=O)c1cccs1)c1ccc2c(c1)OCCO2 (stereo not drawn) | 76% (active) | -7% | -7% | 100% (active) | inactive | inactive | inactive | inactive |
| CC(=O)N1Cc2ccccc2C1=O | -1% | 10% | -4% | 97% (active) | inactive | inactive | inactive | inactive |
| Cn1c(CN2CCC(N3CCc4cc(NC(=O)c5ccco5)ccc43)C2)cc2ccccc21 (stereo not drawn) | 92% (active) | -1% | -3% | 91% (active) | inactive | inactive | inactive | inactive |
| CCN(CCCN1CCCCC1)c1cc(C)nc(Nc2cccc(C(F)(F)F)c2C)n1 | 37% | 57% (active) | -2% | 99% (active) | inactive | inactive | inactive | inactive |
| CC(=O)Nc1ccc(C(=O)Nc2cccc(-c3ccc(-c4nc5ccc(C(F)(F)F)cc5[nH]4)s3)c2)cn1 | 98% (active) | 42% | 3% | 100% (active) | inactive | inactive | inactive | inactive |
| COc1c(C2CCN(CCCCNC(=O)c3ccc(-c4ccc(Cl)cc4)c(O)c3)CC2)ccc2c1CCCC2 | 99% (active) | 91% (active) | -5% | 102% (active) | inactive | inactive | inactive | inactive |
| CN(C)CCOc1cc(NC(=O)/C=C/c2cccc3ccccc23)ccc1I | 7% | 55% (active) | 0% | 98% (active) | inactive | inactive | inactive | inactive |
| O=C(/C=C/c1ccc(Cl)c(Cl)c1)N1CCC(CCN2CCC(c3nc4ccc(O)cc4[nH]3)CC2)CC1 | 60% (active) | 42% | 4% | 100% (active) | inactive | inactive | inactive | inactive |
| O=C(Nc1cc(Oc2ccc(O)cc2)cc([N+](=O)[O-])c1)c1cc(-c2ccc(F)cc2)no1 | 37% | 61% (active) | 0% | 88% (active) | inactive | inactive | inactive | inactive |
| COc1ccc2nc(C)cc(Nc3ccc(Cl)c(Cl)c3)c2c1 | 99% (active) | 30% | -8% | 100% (active) | inactive | inactive | inactive | inactive |
| CC(C)N(Cc1ccc(-c2ccc(C(F)(F)F)cc2)cc1)C(=O)Cn1c(SCc2cccc(F)c2F)cc(=O)c2cc(CN3CCCCC3)ccc21 | 59% (active) | 97% (active) | -8% | 103% (active) | inactive | inactive | inactive | inactive |
| CC1(C)N=C(N)N=C(N)N1OCc1ccc2c(c1)OCO2 | 86% (active) | 66% (active) | -3% | 93% (active) | inactive | inactive | inactive | inactive |
| COc1ccc(-c2cc(NCc3ccc(-n4ccnc4)cc3)nc(Nc3ccccc3)n2)cc1 | 79% (active) | 8% | 0% | 101% (active) | inactive | inactive | inactive | inactive |
| Cc1ccc(C(=O)Nc2ccc(F)cc2)cc1-c1nc(NC2CC(C)(C)NC(C)(C)C2)nc2c1ccc(=O)n2-c1c(F)cccc1F | 96% (active) | 16% | -2% | 89% (active) | inactive | inactive | inactive | inactive |
